Efflux pump mplx = inhibitors of Candida efflux pumps in yeast, primary screen, S. cerevisiae, Nile Red, multiplex. AID 485275, 2010. 330,000 tested, 0.44% active. inhibition, % at 10 µM. S. cerevisiae Candida pump triplex;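 active means plate passing quality check with inhibition over a set limit, or well fluorescence over plate mean plus 4 SD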;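 further: Nile Red retained in pooled yeast measured as flow cytometry median fluorescence; 0% = buffer negative control and 100% = Enniatin B positive control; higher means more Nile Red kept so more efflux inhibition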
SUMO Mot1 rescue = yeast Mot1-301 growth rescue at high temperature, primary screen, SUMOylation pathway inhibitor project, S. cerevisiae, ATP luminescence, 38.5C; S. cerevisiae Mot1-301 growth rescue; percent above DMSO median, 100 means doubled; growth rescue, % at 18.8 µM; 320,000 tested, 1% active;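 active means every valid replicate shows activation above 250% relative to neutral control wells; inactive means the rest, any valid replicate at or below 250%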;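 further: OY570 slx delta 5 strain wells were the positive control but not used for scaling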
V-ATPase pH = regulators of yeast V-ATPase proton pumping, primary screen, pHLuorin cytosolic pH fluorescence; S. cerevisiae; response, % at 10 µM; 350,000 tested, 0.37% active; AID 504577, 2011; in the data active means response mostly above about 7.3%, no sharp cut-off; inactive means mostly below about 5.4%; further: actives read high
ATG4B inh = ATG4B protease inhibitors, primary screen, biochemical, fluorescence, uHTS; ATG4B cleavage of LC3-PLA2, NBD-HPC fluorescence, 1 h; 340,000 tested, 0.51% active; inhibition, % at 8.33 µM; Cysteine protease ATG4B (Homo sapiens), Q9Y4P1; in the data active means inhibition above about 40%
Target sequence (Q9Y4P1 whole entry, looked up): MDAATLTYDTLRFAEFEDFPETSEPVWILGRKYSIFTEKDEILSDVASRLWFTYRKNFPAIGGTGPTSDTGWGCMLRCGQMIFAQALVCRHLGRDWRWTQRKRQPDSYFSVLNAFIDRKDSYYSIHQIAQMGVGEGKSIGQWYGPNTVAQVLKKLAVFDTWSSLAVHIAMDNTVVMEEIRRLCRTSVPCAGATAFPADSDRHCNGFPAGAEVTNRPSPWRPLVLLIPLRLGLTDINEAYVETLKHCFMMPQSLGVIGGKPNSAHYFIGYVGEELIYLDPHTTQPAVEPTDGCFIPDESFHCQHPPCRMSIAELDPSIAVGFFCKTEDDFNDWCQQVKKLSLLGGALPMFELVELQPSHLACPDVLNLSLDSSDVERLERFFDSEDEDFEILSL
AI-2 QS mod = Vibrio harveyi AI-2 quorum sensing modulators, primary screen, JMH597 strain, luminescence/OD600 ratio; Vibrio harveyi JMH597 AI-2 luminescence/OD600 ratio, 9 h; active compounds read low; strain lacks LuxN and CqsS sensors; 0 = neutral-control median; activity change, % at 7.5 µM; 300,000 tested, 0.4% active; AID 2094, 2009; in the data active means activity change below about -75%, passing the limit was not always enough;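 further: luminescence divided by OD600 gain over 9 h not by final OD600 alone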
ATG4B conf = ATG4B protease inhibitors, retest, confirmation, biochemical, fluorescence, single concentration. AID 504757, 2011. inhibition, % at 8.33 µM. shares compounds with ATG4B inh. ATG4B protease fluorescent substrate cleavage assay. 320 tested, 92% active; in the data active means inhibition above about 39%
PLA2 ctr = PLA2 enzyme inhibition, counter-screen for ATG4B inhibitor project, biochemical, single concentration, uHTS hits; shares compounds with ATG4B inh; purified PLA2, NBD-C6-HPC fluorescence, 45 min; 1,600 tested, 66% active; inhibition, % at 8.33 µM; in the data active means inhibition above about 50%
Target sequence (P04054 whole entry, looked up): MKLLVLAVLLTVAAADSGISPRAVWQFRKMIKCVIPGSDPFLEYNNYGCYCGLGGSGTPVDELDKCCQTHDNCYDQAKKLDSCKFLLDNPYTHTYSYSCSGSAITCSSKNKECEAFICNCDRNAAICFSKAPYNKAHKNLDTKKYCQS
Numbers without * were called inactive; i = inactive; ? = inconclusive; . = no result shown. Only some compounds are listed: those with a hit (about 2.5% of all), similar ones and a draw of the others.

SMILES	Efflux pump mplx	SUMO Mot1 rescue	V-ATPase pH	ATG4B inh	AI-2 QS mod	PLA2 ctr	others
Cc1ccc(OCc2nnc(SCC(=O)c3cccs3)n2-c2ccccc2)cc1C	0	-1	-5	62*	-5	78*
O=C(COC(=O)c1ccccn1)c1cccc(Br)c1	1	-7	-4	0	2	.
O=C(NCc1ccc(Cl)cc1)c1ccccc1CCc1ccccc1	0	8	-3	55*	11	53*
O=C(NCCCc1ccncc1)C1CCC(=O)N(Cc2ccc(Cl)cc2)C1 (configuration not stated)	0	-3	1	1	26	.
COc1ccccc1OCC(=O)NN1Cc2ccccc2C1=N	0	-14	-2	-4	12	.
C/C(CCc1oc2ccccc2c1-c1ccc(C)o1)=N/O	0	3	0	61*	1	64*
CCOC(=O)N1CCN(C(=O)C(NC(=O)c2ccc(C(C)(C)C)cc2)C(C)C)CC1 (configuration not stated)	0	8	0	-4	.	.
S=C(NCCc1ccccc1)NCc1cccc(Cl)c1	0	46	1	84*	-14	90*
CCC1(c2ccc(F)cc2)NC(=O)N(CC(=O)N2CCN(S(=O)(=O)c3ccc(C)cc3C)CC2)C1=O (configuration not stated)	.	.	0	-18	.	.
COCCn1c(SCC(=O)Nc2cccc(OC)c2)nnc1-c1ccccc1	0	1	0	2	10	.
CCN(CC)c1ccc(N2C(=O)CSC2=S)cc1	0	69	-2	66*	15	63*
Cc1nn(-c2ccccc2)c(N)c1N=Nc1ccc(Cl)cc1	0	4	-2	81*	15	89*
O=C(Nc1nnc(-c2cccc(F)c2)s1)Nc1ccccc1F	0	4	0	3	4	.
O=C(O)c1cc(Cl)c(Cl)cc1C(=O)N(Cc1ccccc1)Cc1ccccc1	0	1	-1	43*	17	52*
COCCn1c(=NC(=O)CCS(=O)(=O)c2ccccc2)sc2cc(F)ccc21	0	13	0	7	4	.
Cc1oc(-c2ccccc2F)nc1CS(=O)(=O)CC(=O)NCc1ccccc1Cl	0	5	-4	49*	27	67*
CCn1nc([N+](=O)[O-])c(C(C#N)c2nc3cc(C(F)(F)F)ccc3s2)c(Cl)c1=O (configuration not stated)	0	1	-6	99*	28	101*
Cc1ccc(S(=O)(=O)/N=C2/NC(=O)/C(=C\c3cc(Br)cc(Br)c3O)S2)cc1	0	20	1	73*	-54	60*
Cc1ccccc1C(=O)Nc1sc2c(c1C(=O)O)CCC2	0	-30	0	52*	19	49
CCOC(=O)c1c(NC(=O)COC(=O)CCCOc2ccc(OC)cc2)sc(C(=O)N(C)C)c1C	.	.	-1	1	.	.
O=C(c1cc(-c2ccco2)on1)N1CCCc2ccccc21	0	2	-2	63*	19	49
COc1ccc2nc(N3CCCCC3)c(/C=C3\SC(=S)NC3=O)cc2c1	0	149	1	77*	23	32	ATG4B conf=21
Cc1cccc(OCC(=O)Nc2ccccc2-c2ccccc2)c1	0	-4	1	45*	21	44	ATG4B conf=64*
CC(=O)Nc1ccc2c(c1)CCc1ccccc1-2	0	145	-5	6	18	.
Cc1ccc(NC(=S)NC2CCSc3ccccc32)cc1C (configuration not stated)	1	i	-7	41*	33	53*
SMILES	Efflux pump mplx	SUMO Mot1 rescue	V-ATPase pH	ATG4B inh	AI-2 QS mod	PLA2 ctr	others
O=C(COC(=O)c1cccc(C(F)(F)F)c1)NC(=O)NC1CCCC1	0	-5	-3	3	.	.
CCOc1ncccc1C(=O)OCc1ccc(Cl)cc1	0	-3	0	1	21	.
Fc1ccc(CNC(=S)Nc2cccc(Cl)c2)cc1	0	-1	1	61*	?	67*
CCn1c(SCc2ccccc2Cl)nc2nc3c(cc2c1=O)CCCC3	.	.	9	40*	7	27	ATG4B conf=66*
Cc1cc(Cl)ccc1NC(=O)CSc1nnc(-c2ccncc2)n1Cc1ccco1	0	-12	1	-3	7	.
O=C1CC(c2ccccc2F)C2=C(COC2=O)N1 (configuration not stated)	0	-28	3	-5	9	.
Cc1cccc(NC(=O)c2cccc(NC(=O)c3ccco3)c2)c1	.	.	6	1	.	.
COc1ccccc1N1CCN(C(=O)c2c(-c3c(F)cccc3Cl)noc2C)CC1	.	.	2	6	8	.
CN(CC(=O)Nc1cccc(F)c1)C(=O)c1cc([N+](=O)[O-])ccc1N1CCCCC1	0	4	8	-1	20	.
CC1=NN(c2ccccc2)C(=O)/C1=C/c1c(O)n(-c2ccc(F)c(Cl)c2)[nH]c1=O	-1	-14	.	55*	8	64*
COc1ccccc1N1C(=O)c2ccc(C(=O)Nc3ccc(C(=O)O)cc3)cc2C1=O	0	3	6	5	17	.
Cc1sc2nc(CSc3nnc(Cc4cccs4)n3C3CCCCC3)[nH]c(=O)c2c1C	0	-19	2	-3	53	.
COc1ccc(N(CC(O)Cn2cnc3ccccc32)S(=O)(=O)c2ccc(C)cc2)cc1 (configuration not stated)	0	-10	0	-9	20	.
Cc1c(Cl)cnc(NC(=O)COC(=O)c2ccncc2)c1Cl	0	-12	6	4	.	.
CC(=O)Nc1cccc(NC(=S)Nc2cccc(Cl)c2Cl)c1	0	-14	1	14	9	.
